Source: PubChem BioAssay
Anesthetic bind: candidate novel general anesthetic via apoferritin binding | actives 0.074% (n = 350,000) | Potency, µM (highest dose often 77.5 µM), without a hit: at the highest dose activity change, negative = displacement, hits mostly inhibitors | P02791 | apoferritin/1-aminoanthracene competitive binding, fluorescence; further: on the % scale 0 is the no-effect control and ±100 the full control effect; nearly all actives have a fitted effect of over 20% in size
Target sequence (P02791 2-175 limits assumed): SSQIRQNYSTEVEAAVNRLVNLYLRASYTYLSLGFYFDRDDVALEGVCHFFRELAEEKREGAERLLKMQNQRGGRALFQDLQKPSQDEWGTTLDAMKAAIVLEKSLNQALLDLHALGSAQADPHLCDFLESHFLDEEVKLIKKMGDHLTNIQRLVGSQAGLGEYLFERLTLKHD
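Probe: 1-aminoanthracene (50% saturated, PBS). Protein: horse-spleen apoferritin, 10 uM. Incubation: 10 min, room temperature. Detection: 380 nm excitation, 535 nm emission. Analysis: normalized response, four-parameter Hill.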
GoLoco inh red: RGS12 GoLoco-Gai1 interaction inhibition | P63096 | Gai1:RGS12 GoLoco peptide FP, rhodamine, 10 min | Potency, µM (highest dose often 61.6 µM), inactives show at the highest dose activity, negative = inhibition, hits mostly inhibitors | actives 0.44% (n = 230,000) | AID 880; active means well fitted inhibition curve with a large enough effect, not every such curve was filed as active; inactive means no such curve, though single readings can be large or run the other way; further: on the % scale 0 is the no-effect control and ±100 the full control effect; nearly all actives have a fitted effect of over 30% in size
BRCA1 expr act: BRCA1 expression activation; MCF7-BRCA1-FFLuc reporter, luminescence, 48 h; response scale: scaled: vehicle 0%, 10 µM genistein 100%; Potency, µM (doses to about 46.1 µM), inactives show at the top dose activation, most hits filed as activators; actives 1.1% (n = 380,000); AID 624202; further: nearly all actives have a fitted effect of over 80% in size
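Reporter cells (MCF7, BRCA1 promoter-firefly luciferase) received library compounds across a concentration series for 48 h. End-point luminescence was measured and concentration-effect curves derived after normalization.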
ERG-DNA inh: ERG Ets/DNA interaction inhibition | P11308 | fluorescence polarization, His-ERG Ets domain / labelled DNA | Potency, µM (top dose mostly 76.9 µM), without a hit: at the highest dose FP activity, negative = inhibition, actives largely listed as inhibitors | actives 0.028% (n = 370,000); active means well fitted inhibition curve with a large enough effect in the polarisation, with a control signal flat; inconclusive means small, poorly fitted or top-dose-only effect, or effect the other way, or a change in a side signal; inactive means no such curve, though single readings can be large or run the other way; the % refers to the polarisation;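 further: polarization taken with two DNA probes labelled with fluorescein and Texas red; % of control where 0% means no effect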
Target sequence (P11308 whole entry, looked up, the tested form may be a part): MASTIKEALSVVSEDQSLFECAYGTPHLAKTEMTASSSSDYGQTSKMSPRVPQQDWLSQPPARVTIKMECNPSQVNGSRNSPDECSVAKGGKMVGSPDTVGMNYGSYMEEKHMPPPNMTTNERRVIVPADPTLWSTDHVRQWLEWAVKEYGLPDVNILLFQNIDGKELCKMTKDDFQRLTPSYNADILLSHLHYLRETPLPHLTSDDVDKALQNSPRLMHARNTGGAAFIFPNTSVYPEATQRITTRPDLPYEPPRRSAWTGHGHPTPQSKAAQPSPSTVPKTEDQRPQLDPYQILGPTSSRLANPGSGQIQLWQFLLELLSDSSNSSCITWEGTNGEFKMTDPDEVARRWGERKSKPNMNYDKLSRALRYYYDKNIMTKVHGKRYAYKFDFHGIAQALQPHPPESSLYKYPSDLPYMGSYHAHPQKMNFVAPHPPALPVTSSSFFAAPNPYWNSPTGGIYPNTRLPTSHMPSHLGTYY
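His-tagged ERG Ets domain (1 uM in the protein solution; 300mM KCl, 50mM Tris-HCl, 1mM EDTA, 1mM DTT, pH 7.5) received compound, then a probe mix of 5 nM fluorescein-DNA and 100nM Texas-615-DNA. Fluorescence polarization was read for both dyes.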
Active calls of the source: *; ? = inconclusive; . = no result shown; [ ] = dose if it differs, or a comment. In the library only some 1.2% were active in any assay of this set; here they are far more common. Unless noted, the call rests on the fitted dose curve; in most records, active means well fitted curve in the direction sought with a large enough effect; inconclusive means small, poorly fitted or top-dose-only effect, or another doubt; inactive means no such curve, though single readings can be large; an effect the other way counts as inactive or inconclusive. Potency means the concentration at half of the fitted maximal effect.

SMILES | Anesthetic bind | GoLoco inh red | BRCA1 expr act | ERG-DNA inh
NC(=O)c1cc(-c2ccccc2)nc(N2CCOCC2)n1 | 3.9% | 0.9% | -48.4% | -5.7%
CN(Cc1c(F)cccc1Cl)C(=O)CNC(=O)c1cccs1 | -21.6% | . | 11.2µM* | -2.6%
C=CC[C@@H]1C=C[C@H](O/N=C(\C)CCN2CCc3nc(-c4ccccc4)c(-c4ccccc4)cc3C2)[C@H](CO)O1 | -12.3%[15.3 µM] | . | . | .
COc1ccc2nc(N3CCCC3)c(C#N)cc2c1 | 172.9% | 10.7% | 37.1% | -2.2%
CC(=O)NCCn1c(C)cc2ccccc21 | 5.5% | -0.3% | -1.9% | -28.8%
CCC1OC23CCCCC2C(C#N)(C(=N)O3)C1(C#N)C#N (stereo not given) | 207.4% | 35.5µM* | -11.7% | -6.6%
CC(=O)Nc1ccc(C(=O)Nc2cc(C)on2)cc1 | 8.3% | . | 56.2% | 3.7%
CCOc1ccc(CC(=O)Nc2sc(Cc3ccccc3)cc2C(N)=O)cc1OCC | -16.8% | -3.8% | 5.3% | -3.3%
COC(=O)c1cccc(NC(N)=S)c1 | -6.6% | 7.9% | 5.1% | -10.2%
CSc1ccccc1OCc1cc(C(=O)N(C)Cc2cnccn2)no1 | -18.4% | . | ? | 19.2%
Cc1cc(=O)[nH]c2nnc(-c3ccc(Br)cc3)n12 | 1.9% | . | 3.98µM* | -5.6%
Cc1cc2ccccc2n1CCNC(=O)C(C)(C)C | -7.5% | 7.0% | -5.0% | 22.4µM*
Cc1ccc([C@@]2(C)CC/C(=N/N=C3\CC[C@](C)(c4ccc(C)c(C)c4)c4cc(C)c(C)cc43)c3cc(C)c(C)cc32)cc1C | . | -2.7%[14.2 µM] | . | .
CC1CCC(C(C)C)C(OCC[N+](C)(C)C)C1 (stereo not given) | -1.5% | 3.98µM* | -5.9% | -39.7%
O=C(N/N=C1/C[C@@H](O)[C@@H](O)[C@@H]2[C@H]3C(=O)N(c4ccc(F)cc4F)C(=O)[C@@H]3CC[C@@H]12)OCc1ccccc1 | -7.3%[15.3 µM] | . | . | .
CC1CCCN(C(=S)NCCc2ccccc2)C1 (stereo not given) | -18.5% | 4.4% | 10µM* | -0.9%
CC(=O)N1N=C(c2ccc(C)cc2)OC1c1ccc(C(C)C)cc1 (stereo not given) | -19.9% | -11.5% | 7.94µM* | -8.3%
Cc1ccccc1OCC(=O)NCC(=O)OCC(=O)c1ccc(Br)cc1 | . | . | 10.2% | .
CC(C)/C(=N/[N+](C)(C)C)c1ccccc1 | . | 2.82µM* | . | .
CCN(CC)c1ccc(C=N/C(C#N)=C(\N)C#N)cc1 | ? | 280.0% | 2.51µM* | -0.1%
Cn1c(SCc2ccccc2[N+](=O)[O-])nnc1-c1cccnc1 | -4.1% | -1.8% | 11.2µM* | -3.1%
N#Cc1ccc2sn(-c3ccccc3)c(=O)c2c1 | . | . | 11.2µM* | .
CC[n+]1cc(-c2ccccc2)nc(N2CCOCC2)n1 | -15.5% | 7.08µM* | -5.7% | .
CCOc1ccc2noc3c2c1C(=O)c1ccccc1-3 | 61.6% | -14.9% | 0.0% | 4.4%
Cc1ccc(NC(=S)N/C(=N/S(=O)(=O)c2ccccc2)c2ccccc2)cc1 | -23.0% | 9.5% | 12.6µM* | 5.0%
SMILES | Anesthetic bind | GoLoco inh red | BRCA1 expr act | ERG-DNA inh
O=C(Cc1cnn(-c2ccccc2)c1)c1ccc(O)c(O)c1O | -17.7% | 1.5% | 5.62µM* | 4.2%
CCN(CC)c1ccc(NC2=C(Cl)C(=O)c3ccccc3C2=O)cc1 | 4.2% | 7.94µM* | -85.5% | -5.7%
COc1ccc2c(c1)S/C(=C\C(=O)c1ccncc1)N2C | 31.7% | 84.8% | 4.47µM* | 3.6%
CC(C)Oc1ccc(C(=O)NC2CCCCC2)cc1 | -7.0% | -3.6% | 4.47µM* | -5.9%
Cc1ccc(Oc2ccc(NC(=O)c3ccco3)cc2)cc1 | ? | -8.4% | 11.2µM* | -0.1%
O=C(Nc1ccc2c(c1)OCCO2)c1cnc2n(c1=O)CCS2 | -6.0% | -2.1% | 7.08µM* | 2.0%
Cc1ccc(NC(=O)CCOc2ccccc2)cc1 | 1.0% | . | 7.08µM* | 12.5%
CN(C)C(=O)Nc1ccc(Oc2ccc(Cl)cc2)cc1 | -23.5% | . | . | .
Cc1ccc(C)c(NC(=O)c2ccccn2)c1 | -8.5% | -0.7% | 50.3% | 3.0%
COc1cc(SC)ccc1C(=O)NCCc1c[nH]c2ccccc12 | -2.2% | . | 46.9% | -6.4%
CO[C@@H]1/C=C\O[C@]2(C)Oc3c(C)c(O)c4c(O)c(cc(O)c4c3C2=O)NC(=O)/C(C)=C\C=C/[C@H](C)[C@@H](O)[C@H](C)[C@H](O)C(C)[C@H](OC(C)=O)[C@@H]1C (stereo not given in full) | . | -1.7%[14.2 µM] | . | .
CCCN(CC(=O)Nc1ccc(F)c(F)c1F)C(=O)C1CC(=O)N(Cc2ccccc2)C1 (stereo not given) | . | . | -17.1% | 35.5µM*
Cc1ccc(NC(=O)C(=O)Nc2ccc(C)cn2)nc1 | -2.5% | 3.1% | 42.2% | -25.1%
C=C1C=C(C(F)F)n2ncc(C(=O)N3CCc4ccccc4C3)c2N1 | . | . | 5.3% | .
COC(=O)C(NC(=O)CCc1nnc2ccc(N3CCCCC3)nn12)C(C)C (stereo not given) | -3.6% | . | 11.2µM* | -11.2%
Cc1ccc(S(=O)(=O)N2CCN(c3cc(-c4cccs4)nc4ccccc34)CC2)cc1 | . | . | 13.5% | .
O=[N+]([O-])c1cccc(-c2ccc(SCc3ccccn3)nn2)c1 | ? | 17.8% | 6.31µM* | 13.7%
O=C(NCCc1ccccc1)c1cc(-c2ccco2)on1 | 3.2% | 7.3% | ? | 4.1%
Cc1ccc(NC(=O)c2ccccn2)c(Br)c1 | -2.7% | 11.0% | 3.55µM* | 51.0%
C/C(Cl)=C/CSc1nn2c(=O)c3ccccc3nc2s1 | ? | 11.0% | ? | -2.8%
O=C(CC1N=C2c3ccccc3N=C(SCc3ccccc3F)N2C1=O)NCc1ccc2c(c1)OCO2 (stereo not given) | -22.3% | . | . | -1.0%
O=C(Cc1cccs1)N/N=C/C(Cl)=C/c1ccccc1 | -4.2% | 1.7% | 5.62µM* | 10.3%
CCOC(=O)c1sc(-c2ccc(Br)cc2)cc1N | -1.9% | 9.1% | 7.08µM* | -8.4%
Cc1cc(NC(=O)Cn2nnc3sc4c(c3c2=O)CCCC4)no1 | ? | 5.6% | 4.3% | -4.9%
Cc1cc(N2CCOCC2)ccc1/C=C1\SC(=O)N(C(C)C)C1=O | -10.8% | 22.5% | ? | 1.6%
SMILES | Anesthetic bind | GoLoco inh red | BRCA1 expr act | ERG-DNA inh
CC1CCCN(C(=O)CSc2nc3ncccc3[nH]2)C1 (stereo not given) | -19.8% | -28.9% | 41.3% | 12.7%
Cc1c2cnn(CC(=O)N3CCCCC3)c(=O)c2c(C)n1Cc1ccc(Cl)cc1 | ? | . | . | 2.9%
COC(=O)c1ccc(OCC(O)Cn2nnc3ccccc32)cc1 (stereo not given) | -16.3% | -8.6% | 11.2µM* | .
Clc1ccccc1OCc1nnc(-c2ccccc2Br)o1 | ? | 16.6% | 3.98µM* | -0.4%
COc1ccc(-c2csc(NC(=O)CC(C)C)n2)cc1 | -9.1% | 5.6% | 8.91µM* | -5.3%
COc1ccc(NC(=S)NC(=O)c2ccc(Br)o2)cc1 | -16.3% | 22.4% | 6.31µM* | 12.0%
C=C1CCO[C@@]2([C@H](O)[C@@](C)(O)CO)NC(=O)[C@]1(O)NC2=O | . | 4.6%[14.2 µM] | . | .
COc1ccc2cc([C@H](C)C(=O)O)ccc2c1 | -3.4% | 7.2% | 11.2% | -5.0%
O=C(O)[C@@H]1[C@@H](C(=O)O)[C@@]23CCCC2=C2CC[C@@]3(C(=O)O)[C@@]3(C(=O)O)C[C@@]213 | . | 4.7%[14.2 µM] | . | .
CCN(CC)c1ccc(NC(=O)c2cnn(-c3ccccc3)c2-n2cccc2)c(C)c1 | 48.1% | . | . | 7.0%
CCc1cc(C(=O)NNC(=S)Nc2ccccc2C)cs1 | -8.4% | 4.6% | 10µM* | 0.1%
CCC(CC)c1nnc(NC(=O)COc2ccc3c(c2)OCO3)s1 | ? | . | 1.3% | -6.0%
COc1ccccc1C1SCCN1S(C)(=O)=O (stereo not given) | 11.2µM* | -2.0% | -13.9% | 0.5%
CN(N=Nc1cccc([N+](=O)[O-])c1)c1ccccc1 | -9.7% | . | 82.7% | 6.6%
CCOc1ccc(NC(=O)Cn2nnc3c(cnn3-c3ccc(F)cc3)c2=O)cc1 | -12.9% | 10.7% | 8.6% | 2.2%
